Compound activity as filed in PubChem.
RORg inh – inhibitors of mouse ROR gamma transcriptional activity; P51450; hit rate 5.4% among 310,000; Potency, µM (series often up to 53.6 µM), actives largely listed as inhibitors; Drosophila S2 Gal4-RORgamma UAS-luciferase reporter, 20 h; AID 2551; also: nearly all actives have a fitted effect of over 60% in size
Target sequence (P51450 whole entry, looked up, the tested form may be a part): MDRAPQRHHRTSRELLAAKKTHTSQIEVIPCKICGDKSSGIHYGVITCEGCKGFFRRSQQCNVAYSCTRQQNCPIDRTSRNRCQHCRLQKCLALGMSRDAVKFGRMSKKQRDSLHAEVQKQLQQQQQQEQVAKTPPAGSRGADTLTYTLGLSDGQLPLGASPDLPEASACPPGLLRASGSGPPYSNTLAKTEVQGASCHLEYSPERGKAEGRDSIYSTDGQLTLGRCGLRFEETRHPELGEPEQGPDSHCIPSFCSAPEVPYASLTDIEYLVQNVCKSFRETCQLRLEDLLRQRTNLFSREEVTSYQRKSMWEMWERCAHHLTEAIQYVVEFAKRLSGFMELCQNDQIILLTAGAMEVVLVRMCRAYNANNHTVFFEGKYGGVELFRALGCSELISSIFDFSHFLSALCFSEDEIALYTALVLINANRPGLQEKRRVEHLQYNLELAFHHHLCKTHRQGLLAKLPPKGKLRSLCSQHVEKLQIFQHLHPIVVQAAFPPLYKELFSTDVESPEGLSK
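Stably transfected Drosophila Schneider cells are the test system, with ROR gamma fused to Gal4 and luciferase under UAS control; luminescence is read after 20 hr of 700 uM copper sulfate induction at ambient temperature.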
KinaseGlo FLuc – Kinase-Glo luciferase inhibition (counter-screen) | Kinase-Glo luciferase, ATP luminescence, 8 min | Potency, µM (top dose mostly 38.3 µM), hits mostly inhibitors | hit rate 0.28% among 200,000 | AID 1379; also: nearly all actives have a fitted effect of over 60% in size
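Luminescence was the read-out, taken after 8-minute incubation at ambient temperature. Luciferase turned over luciferin with 10 uM ATP in imidazole pH 7.2 buffer containing KCl, MgCl2, Tween 20 and BSA.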
VP16 counter – Gal4-VP16 reporter inhibition counter-screen. AID 2546. hit rate 3.5% among 310,000. Drosophila S2 Gal4-VP16 UAS-luciferase, luminescence, 20 h. Potency, µM (doses to about 53.6 µM), usual class: inhibitors;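 also: Gal4-VP16 expression switched on by copper sulfate through the metallothionein promoter; nearly all actives have a fitted effect of over 50% in size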
A number is an active result; 0 = inactive; ? = inconclusive; - = no result shown; [ ] = another dose, or the depositor's remark. The list is not random: actives were taken first. Their share in the collection is about 6.4%. Calls follow the shape of the dose curve; as a rule, active = well fitted curve in the direction sought with a large enough effect; inconclusive = small, poorly fitted or top-dose-only effect, or another doubt; inactive = no such curve, though single readings can be large; an effect the other way counts as inactive or inconclusive.

SMILES | RORg inh | KinaseGlo FLuc | VP16 counter
O=C(/C=C/c1ccccc1)c1ccc(O)cc1O | 2.8µM | 0 | ?
CC(C)(C)c1ccc(OCc2ccc(C(=O)N/N=C3\CC4CC=CC34)cc2)cc1 (centres undefined) | 7.9µM | 0 | 4.5µM
O=C(NC1CCN(Cc2ccc(F)cc2)CC1)c1ccccc1 | 0 | - | 0
Cc1cccc(NCCNc2cccc(C)c2)c1 | 0 | 0 | 0
OCc1ccccn1 | 0 | - | 0
CC1CN=C(c2cccn2Cc2ccc(F)cc2Cl)O1 (centres undefined) | 6.31µM | 0 | ?
Cc1cc(C)cc(C(=O)Nc2nc3ccccc3[nH]2)c1 | 6.3µM | - | 10µM
Cc1cc(NC(=O)c2ccccc2)cc(NC(=O)c2ccccc2)c1C | 0[1.91 µM] | - | 0
O=C(CCCCCNc1nc(=S)[nH]c2ccccc12)NCCc1ccccc1 | ? | 0 | 0
COC1CCCN(C(=O)c2cccc(OC3CCN(S(=O)(=O)N(C)C)CC3)c2)C1 (centres undefined) | 0 | - | 0
CCCn1c(N)c(C(=O)CSc2nc3ccccc3c(=O)n2Cc2ccccc2)c(=O)[nH]c1=O | 5µM | 0 | ?
Cc1ccc2nc(Nc3nc(C)cc(C(F)(F)F)n3)nc(C)c2c1 | 0 | 0 | ?
Cc1cc(C)nc(-n2nc(C)cc2NC(=O)CN2CCCC(C)C2)n1 (centres undefined) | 0.708µM | 0 | 5.62µM
O=C1CCCC=C1[C@@H](O)CCOC(c1ccccc1)(c1ccccc1)c1ccccc1 | 0 | 0 | 0
CC1(C)C2CC=C(/C=N/NC(=O)c3ccccc3O)C1C2 (centres undefined) | 8.9µM | 0 | ?
Cc1ccccc1Nc1ccc([N+](=O)[O-])cn1 | 0 | - | 0
COc1ccc(CCNC(=S)c2ccccc2)cc1OC | ? | - | 16µM
FC(F)(F)c1nc(N2CCCC2)ncc1-c1nnnn1-c1ccccc1 | 0 | 0 | ?
CCC1(O)CC(C(=O)OC)=NN1C(=O)c1ccccc1 (centres undefined) | 0 | 0 | 0
CCN(C(=O)COC(=O)c1ccc(S(=O)(=O)N2CCCc3ccccc32)cc1)C1CCS(=O)(=O)C1 (centres undefined) | 0 | 0 | 0
Nc1c(-c2ccccc2)cnc2cc(-c3ccccc3)nn12 | 2.8µM | 0 | ?
Cc1c(CC(C)(C)C(=O)O)n(Cc2ccc(Cl)cc2)c2ccc(F)cc12 | 0 | 0 | 0
Cc1cc(=O)[nH]c(N=N/C(=N/Nc2ccccc2C)c2ccccc2)n1 | 2.5µM | ? | 5µM
COc1ccc(/C=C(\C#N)C(=O)OCC(=O)NC(C)c2ccccc2)cc1 (centres undefined) | 0 | 0 | 0
COc1ccc2[nH]c(C(=O)N3CCC(CO)(Cc4cccc(C(F)(F)F)c4)CC3)c(C)c2c1 | ? | - | 0
SMILES | RORg inh | KinaseGlo FLuc | VP16 counter
Cc1ccc(NC(=O)N2CCCC2C(=O)NCC2CCCCC2)cc1 (centres undefined) | 0 | - | 0
COc1ccc(/C=N/NC(=O)Cc2cccs2)cc1 | 0 | - | 0
CCC[C@H](NC(=O)[C@H](CC(C)C)N(C)C(=O)CNC(=O)[C@@H](NC(=O)[C@H](Cc1ccccc1)NC(=O)[C@H](CCCCN)NC(=O)[C@@H](N)CC(=O)O)C(C)C)C(N)=O | 0 | - | 0
O=C(CNCc1cccc(Cl)c1)N1CCc2ccccc2C1 | 0 | - | 0
CC(=O)c1cccc(NC(=S)NC(=O)c2cccc(C)c2)c1 | 7.9µM | 0 | ?
Nc1ccc(-c2nc3c(ccc4ccccc43)[nH]2)cc1 | 0.89µM | - | ?
Cc1cccc(NC(=O)c2ccccc2C(=O)O)c1 | 0 | 0 | 0
CCCCCCCCOC(=O)c1ccc(N)cc1 | 0 | 0 | 0
C=CC(C1=CC(=O)C(OC)=CC1=O)c1ccc(O)cc1 (centres undefined) | 0 | 0 | 0
Cc1[nH]n(-c2ccc(F)cc2)c(=O)c1C=Nc1ccc(S(=O)(=O)N(C)C)cc1 | 0 | 0 | 0
CN(C)/C=C/C(=O)c1cccc(Cl)c1 | 0 | 0 | 10µM
CCCCC/C=C\C/C=C\C/C=C\C/C=C\CCCC(=O)O[C@H](COCCCCCCCCCCCCCCCC)COP(=O)([O-])OCC[N+](C)(C)C | 0 | 0 | 0
CC(=O)OC(c1nc2ccccc2c(=O)n1C1CC2(OC1=O)c1ccccc1N1C(=O)C(C)(C)N(O)C12)C(C)C (centres undefined) | 0 | - | 0
C=CCn1cnc2c(nnn2Cc2ccc(F)cc2)c1=O | 0 | - | 0
Cc1ccccc1C(=O)NNC(=O)C(=O)Nc1cccc(Cl)c1C | 0 | 0 | ?
CN(C)c1ccc(/C=C2\SC(=O)N(CCc3nnc(N)s3)C2=O)cc1 | 2.5µM | - | 4.5µM
CN(C1CC(C)(C)NC(C)(C)C1)S(=O)(=O)CC12CCC(CC1=O)C2(C)C (centres undefined) | 0 | - | 0
COc1cc(/C=N/Nc2nc(=O)[nH]nc2C)cc(OC)c1O | 0 | 0 | 0[10 µM]
Cc1ccccc1-c1nc(-n2ccnc2)c2ccccc2n1 | 10µM | 0 | 0
COC(=O)c1ccc(COn2nnc3ccccc32)cc1 | 0 | 0 | 0
Cc1ccc(NC(=S)NC(=O)C2CCC2)cc1C | 2.2µM | - | 2.8µM
CC1(C)CC(n2c(=S)[nH]c3ccccc3c2=O)CCO1 (centres undefined) | 8.9µM | 0 | 8.9µM
O=C1CC(c2ccccc2F)c2cc3c(cc2N1)CCC3 (centres undefined) | 0 | 0 | 0
Cc1cc(C)cc(OCc2ccc(C(=O)NN)o2)c1 | 0 | - | 0
CN(C)/C=C/C(=O)c1ccn(S(=O)(=O)c2ccccc2)c1 | 0 | - | 0
SMILES | RORg inh | KinaseGlo FLuc | VP16 counter
CCC[C@@H](CN[C@@H](CNC)C(C)C)NCCCCc1ccccc1 | 0 | - | 0
c1ccsc1 | 0 | - | 0
COc1ccc(OC)c(N/C(C)=C/C(=O)c2ccc(Br)cc2)c1 | 0 | 0 | 0
COc1ccc(C2NS(=O)(=O)OCC2C)cc1 (centres undefined) | 0 | - | 0
COc1ccc(NC2=NC(=S)N(c3cccc(C)c3)C23CCCCC3)cc1 | 2µM | 0 | ?
Cc1ccc(NC2=NC(=S)N(CC#N)C23CCCCC3)cc1 | 18µM | 0 | 0
CC(C)(C[C@@]1(C)NC(=O)NC1=O)OCc1ccccc1 | - | 0[7.66 µM] | -
COc1cc(/C=N/Nc2ccccc2)ccc1O | 0 | - | 0
Cc1csc(NC(=O)CSc2nnc(-c3ccccc3)o2)n1 | ? | 0 | 0
CCN(CC)S(=O)(=O)c1ccc(Cl)c(C(=O)OCC(=O)c2c(N)n(C)c(=O)n(C)c2=O)c1 | ? | - | 0
CCCCCCSc1nsc(NC(=O)CCC)n1 | 0 | 0 | 0
C=CCNC(=O)/C(=C\c1ccc(Br)cc1)NC(=O)c1ccccc1OC | 0 | 0 | 0[10 µM]
CC(C)(C)c1cc(CCC(=O)NNC(=S)NC(=O)c2ccccc2)cc(C(C)(C)C)c1O | 11µM | 0 | 13µM
Cc1nc(-c2nnc(SCC(=O)Nc3ccc(Cl)cc3)n2C)cs1 | 0 | - | 0
CC1CN(C(=S)Nc2cccc(Cl)c2Cl)CC(C)O1 (centres undefined) | 17.8µM | - | ?
CC(=O)N(C)c1ccc(NC(=S)NC(=O)/C=C/c2ccco2)cc1 | 10µM | - | 0
CCn1c2ccccc2c2cc(NC(=O)CSc3nnc(-c4cccc(F)c4)o3)ccc21 | 0 | 0 | 0
c1ccc(-c2ccc(-c3cn4c(n3)CCC4)cc2)cc1 | ? | 0 | 11µM
O=C(c1cnccn1)N1CCC2(CC1)CN(c1ncccn1)C2 | 0 | 0 | 0
